Results on 31 compounds are retold here after ChEMBL document CHEMBL1157539, “Thousands of chemical starting points for antimalarial lead identification” (Nature, 2010).

SMILES strings stand for the structures.

Holding throughout (format): functional
Experiment [1] deals with Plasmodium falciparum. In words: GSK_TCMDC: Inhibition of Plasmodium falciparum 3D7 in whole red blood cells, using parasite LDH activity as an index of growth. Test compounds present at 2uM.
Experiment [2] concerns Plasmodium falciparum. Briefly: GSK_TCMDC: Inhibition of Plasmodium falciparum Dd2 in whole red blood cells, using parasite LDH activity as an index of growth. Test compounds present at 2uM.
Experiment [3] concerns HepG2. In words: GSK_TCMDC: Percent inhibition of human HepG2 cell line. Test compounds present at 10uM.

As to `Cc1cc(-c2cnc(N)c(-c3ccc(N4CCN(C)CC4)nc3)c2)cc(C)c1O`, the results for the Inhibition in experiment [1], in experiment [2] and in experiment [3] were 91%, 33% and 0%, respectively.
In the same order, the values of `Cc1cccc2nc(-c3ccc(-c4ccc(NC(=O)C(C)CN5CCN(C)CC5)cc4)s3)[nH]c12` (stereo not drawn) are 100%, 99% and 17%.
On to `CC(C)(C)OC(=O)NCc1ccc(Nc2nnc(-c3cccc(C(=O)NCCC(c4ccccc4)c4ccccc4)c3)o2)cc1`, for which the Inhibition in experiment [1] is given as 100%; in experiment [2] it was 89%; in experiment [3], 0%.
On to `Cl.N=C(N)Nc1ccc(OCCCCCOc2ccc(NC(=N)N)c(Cl)c2)cc1Cl`, for which the Inhibition in experiment [1] came to 92%; in experiment [2] it was 92%; in experiment [3], 18%.
On to `Cl.O=C(Nc1ccnc2ccccc12)NC1CCN(CCc2ccccc2)CC1`, for which the Inhibition in experiment [1] came out at 100%; in experiment [2], 43%; in experiment [3] it was 7%.
`COc1cccc(C(O)CNc2ccnc(Nc3ccc(Cl)cc3)n2)c1` (stereo not drawn): the Inhibition in experiment [1] was 99%; in experiment [2] it was 46%; in experiment [3], 31%.
In the same order, the values of `CC(=O)Nc1cccc(C(=O)Nc2cccc(-c3cccc(-c4nc5cc(F)ccc5[nH]4)c3)c2)c1` are 100%, 44% and 51%.
In the same order, the values of `CC(C)(C)C(C)(C)Cc1ccc(O)c(CN2CCN(c3ccccc3)CC2)c1` are 99%, 98% and 6%.
In the same order, the values of `N#Cc1ccc2[nH]cc(C(=O)CCCCCN(Cc3ccccc3)Cc3ccccc3)c2c1` are 93%, 97% and 10%.
As for `Cl.N#Cc1ccc2c(c1)CCN(CCC1CCC(NC(=O)/C=C/c3cnc4ccccc4c3)CC1)CC2` (stereo not drawn), the Inhibition in experiment [1] was found to be 87%; in experiment [2], 21%; in experiment [3] it was 22%.
In the same order, the values of `CCCC(=O)NC(c1ccc(C(C)C)cc1)c1ccc2cccnc2c1O` (stereo not drawn) are 90%, 37% and 50%.
In the same order, the values of `COc1ccc2ccccc2c1C=NNc1ccnc2cc(Cl)ccc12` are 100%, 94% and 20%.
In the same order, the values of `CCn1cc(CN2C(=O)C(c3ccccc3)(c3ccccc3)N=C2N)cn1.O=CO` are 95%, 60% and 7%.
Regarding `COc1ccc(NC(=O)c2ccc(Br)c(C)c2)cc1N1CCN(Cc2ccccc2)CC1.O=C(O)C(=O)O`, the Inhibition is listed as 95% in experiment [1], 3% in experiment [2] and 0% in experiment [3].
In the same order, the values of `Cc1ccc(S(=O)(=O)N2CCN(C(=O)c3cc(-c4cccs4)n[nH]3)CC2)c(C)c1` are 85%, 81% and 0%.
In the same order, the values of `Cc1cc(O)c(CN(C)Cc2ccc3c(c2)OCO3)cc1C(C)C` are 98%, 74% and 9%.
In the same order, the values of `Br.CCc1cccc(OCCCON2C(=N)N=C(N)NC2(C)C)c1` are 95%, 94% and 63%.
For the compound `Cc1ccc(C(C(=O)Nc2ccc(N3CCNCC3)c(Cl)c2)c2ccccc2)cc1` (stereo not drawn), the Inhibition in experiment [1] was 97%; in experiment [2] it was 93%; in experiment [3] it was 23%.
In the same order, the values of `O=[N+]([O-])c1ccc(Nc2nc(NCc3ccccc3)nc(N/N=C/c3ccccc3[N+](=O)[O-])n2)cc1` are 100%, 99% and 18%.
In the same order, the values of `O=C(Nc1nc2cc(S(=O)(=O)NCCCN3CCOCC3)ccc2n1CCCn1ccnc1)c1ccc(Cl)cc1.O=C(O)C(F)(F)F` are 95%, 0% and 0%.
In the same order, the values of `Cc1cc(N(C)C2CCN(C)C2)nc(Nc2ccccc2Cl)n1` (stereo not drawn) are 100%, 84% and 1%.
Turning to `CS(=O)(=O)NCCCNCc1ccc(-c2ccc(-c3nc4cc(F)ccc4[nH]3)s2)cc1.O=C(O)C(F)(F)F`, the figures for the Inhibition in experiment [1], in experiment [2] and in experiment [3] were 95%, 30% and 23%, respectively.
As for `CCCN1CCN(CCCNC(=O)c2cc3c(-c4ccc(Cl)cc4)nn(C)c3s2)CC1`, the Inhibition in experiment [1] is reported as 88%; in experiment [2], 20%; in experiment [3] it was 46%.
For the compound `N#Cc1cccc(COC(=O)C2=C(COc3ccccc3Cl)NC(=O)NC2c2c[nH]c3cnccc23)c1` (stereo not drawn), the Inhibition was determined as 99% in experiment [1], 0% in experiment [2] and 0% in experiment [3].
`Cc1noc(C)c1-c1ccc2c(Nc3ccccc3C(C)(C)C)c(C(=O)NCc3ccc4c(c3)OCO4)cnc2c1.Cl`: the results for the Inhibition in experiment [1], in experiment [2] and in experiment [3] were 96%, 88% and 37%, respectively.
In the same order, the values of `Br.CC(CCON1C(N)=NC(N)=NC1(C)C)c1ccc(Cl)c(Cl)c1` (stereo not drawn) are 98%, 97% and 60%.
In the same order, the values of `CC(C)(CNC(=O)/C=C/c1ccc(Cl)c(Cl)c1)CNc1cc(=O)c2ccccc2[nH]1` are 96%, 29% and 0%.
Turning to `NC(=O)c1ccc(-c2ccc3ccnc(N)c3c2)cc1.O=C(O)C(F)(F)F`, the figures for the Inhibition in experiment [1], in experiment [2] and in experiment [3] were 100%, 98% and 56%, respectively.
In the same order, the values of `Br.C=CCc1cccc(C)c1OCCCON1C(=N)N=C(N)NC1(C)C` are 94%, 95% and 65%.
In the same order, the values of `Cc1cc(=NN=Cc2ccc(Cl)cc2)c2cc(F)ccc2[nH]1` are 100%, 98% and 6%.
With `COc1ccc2c(NN=Cc3ccccc3)ccnc2c1`, the results for the Inhibition in experiment [1], in experiment [2] and in experiment [3] were 100%, 98% and 18%, respectively.

By Inhibition is commonly meant the share of the control response that was lost under treatment.
